According to PubChem BioAssay (NCI):
The panel holds about 83,000 compounds, 20% with a hit somewhere; the sample as a whole holds those more often.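 Single-concentration screen, 48 h exposure, 96-well plates. Endpoint: percent growth. Below 10 = active.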 Activity calls are given as the source filed them.

What was measured:
Test in all cases: NCI-60 one-dose screen, 48 h (100 = growth as untreated, 0 = no growth, -100 = all killed)
Settings in all cases: 10 µM unless noted
DU-145 prostate = tested on: DU-145 prostate
K-562 leukemia = tested on: K-562 leukemia
MALME-3M melanoma = tested on: MALME-3M melanoma
MDA-MB-231 breast = tested on: MDA-MB-231 breast
RXF 393 renal = tested on: RXF 393 renal
SF-268 CNS = tested on: SF-268 CNS
SF-295 CNS = tested on: SF-295 CNS
SF-539 CNS = tested on: SF-539 CNS
M14 melanoma = tested on: M14 melanoma
HCT-15 colon = tested on: HCT-15 colon
HT29 colon = tested on: HT29 colon
SNB-75 CNS = tested on: SNB-75 CNS
U251 CNS = tested on: U251 CNS
PC-3 prostate = tested on: PC-3 prostate
SK-MEL-5 melanoma = tested on: SK-MEL-5 melanoma
UACC-62 melanoma = tested on: UACC-62 melanoma
LOX IMVI melanoma = tested on: LOX IMVI melanoma
SK-MEL-28 melanoma = tested on: SK-MEL-28 melanoma
UACC-257 melanoma = tested on: UACC-257 melanoma
SNB-19 CNS = tested on: SNB-19 CNS

Measured: growth

Cc1cc2cc3cc(C)c(N(C)C)cc3[n+](C)c2cc1N(C)C
active: SF-539 CNS 9.99% | PC-3 prostate 4.2%
inactive: DU-145 prostate 24.2% | K-562 leukemia 44.7% | MALME-3M melanoma 19.9% | MDA-MB-231 breast 57.1% | RXF 393 renal 25% | SF-268 CNS 11.7% | SF-295 CNS 16.6% | M14 melanoma 41.2% | HCT-15 colon 65.6% | HT29 colon 16.6% | SNB-75 CNS 35.4% | U251 CNS 12.3% | SK-MEL-5 melanoma 42.1% | UACC-62 melanoma 56% | LOX IMVI melanoma 25.9% | SK-MEL-28 melanoma 39.6%

O=c1cc(-c2ccccc2)[nH]c2ccccc12
active: SF-539 CNS 4.43%
inactive: DU-145 prostate 17.6% | K-562 leukemia 32.6% | MALME-3M melanoma 50% | MDA-MB-231 breast 95.6% | RXF 393 renal 36.1% | SF-268 CNS 50.5% | SF-295 CNS 16.4% | M14 melanoma 15.9% | HCT-15 colon 17.5% | HT29 colon 15.3% | SNB-75 CNS 30% | U251 CNS 27.2% | PC-3 prostate 27.1% | UACC-62 melanoma 64.5% | LOX IMVI melanoma 57.7% | SK-MEL-28 melanoma 62.4%

COC1/C=C\OC2(C)Oc3c(C)c(O)c4c(O)c(c(CN(C)CCO)c(O)c4c3C2=O)NC(=O)/C(C)=C\C=C/C(C)C(O)C(C)C(O)C(C)C(OC(C)=O)C1C (centres undefined)
inactive: DU-145 prostate 116% | K-562 leukemia 92.3% | MALME-3M melanoma 84.2% | MDA-MB-231 breast 108% | RXF 393 renal 98.5% | SF-268 CNS 97.3% | SF-295 CNS 113% | SF-539 CNS 91.1% | UACC-257 melanoma 105% | HCT-15 colon 104% | HT29 colon 140% | SNB-75 CNS 83.2% | U251 CNS 109% | PC-3 prostate 97.2% | SK-MEL-5 melanoma 108% | UACC-62 melanoma 97.6% | LOX IMVI melanoma 94.9% | SK-MEL-28 melanoma 124%

CC1=NNC(=O)C1C (centres undefined)
inactive: DU-145 prostate 104% | K-562 leukemia 97.3% | MALME-3M melanoma 467% | MDA-MB-231 breast 109% | RXF 393 renal 90.5% | SF-268 CNS 107% | SF-295 CNS 110% | SF-539 CNS 111% | M14 melanoma 96.8% | HCT-15 colon 98.7% | HT29 colon 109% | SNB-75 CNS 91.4% | U251 CNS 105% | PC-3 prostate 108% | SK-MEL-5 melanoma 103% | UACC-62 melanoma 94.5% | LOX IMVI melanoma 99% | SK-MEL-28 melanoma 106%

O=c1[nH]c(-c2ccccn2)nc2sc3c(c12)CCCCC3
active: LOX IMVI melanoma 8.61%
inactive: DU-145 prostate 48.8% | K-562 leukemia 21.4% | MALME-3M melanoma 75.3% | MDA-MB-231 breast 52.4% | RXF 393 renal 70.4% | SF-268 CNS 47.6% | SF-295 CNS 33.1% | UACC-257 melanoma 73.4% | M14 melanoma 43.3% | HCT-15 colon 34.3% | HT29 colon 36.9% | SNB-75 CNS 80.9% | SNB-19 CNS 46.1% | U251 CNS 17.1% | PC-3 prostate 44.2% | SK-MEL-5 melanoma 44.5% | UACC-62 melanoma 20.2% | SK-MEL-28 melanoma 45.2%

c1ccc2sc(SCCCn3ccnc3)nc2c1
inactive: DU-145 prostate 101% | K-562 leukemia 103% | MALME-3M melanoma 96.1% | MDA-MB-231 breast 89.6% | RXF 393 renal 95.2% | SF-268 CNS 98.4% | SF-295 CNS 97.4% | UACC-257 melanoma 87.3% | M14 melanoma 102% | HCT-15 colon 98.3% | HT29 colon 67% | SNB-75 CNS 117% | SNB-19 CNS 94% | U251 CNS 88.2% | PC-3 prostate 80.1% | SK-MEL-5 melanoma 92.1% | UACC-62 melanoma 87.8% | LOX IMVI melanoma 96.5% | SK-MEL-28 melanoma 109%

CC(C)[C@H]1COC(=O)N1[C@@H]1C(=O)N([C@@H](CCC(=O)N2CCN(C3CCCC3)CC2)C(=O)N[C@@H]2CCCc3ccccc32)[C@@H]1/C=C/c1cccc(Br)c1
active: SF-268 CNS 8.27% | UACC-257 melanoma -34.6% | HT29 colon -15.3% | SK-MEL-5 melanoma -82.2% | LOX IMVI melanoma -32%
inactive: DU-145 prostate 40.5% | K-562 leukemia 41.9% | MALME-3M melanoma 13.1% | MDA-MB-231 breast 26.3% | RXF 393 renal 53.3% | SF-295 CNS 51.5% | M14 melanoma 25.8% | HCT-15 colon 20.9% | SNB-75 CNS 50% | SNB-19 CNS 44.7% | U251 CNS 27.5% | PC-3 prostate 29.7% | UACC-62 melanoma 47.3% | SK-MEL-28 melanoma 32.2%

Cn1c(=O)c2[nH]c(C(O)C(O)C(O)C(O)CO)nc2n(C)c1=O (centres undefined)
inactive: DU-145 prostate 109% | K-562 leukemia 95.1% | MALME-3M melanoma 97% | MDA-MB-231 breast 101% | RXF 393 renal 115% | SF-268 CNS 106% | SF-295 CNS 103% | UACC-257 melanoma 93.6% | M14 melanoma 105% | HCT-15 colon 106% | HT29 colon 99.6% | SNB-75 CNS 92.6% | SNB-19 CNS 97.3% | U251 CNS 100% | PC-3 prostate 93.2% | SK-MEL-5 melanoma 104% | UACC-62 melanoma 99.7% | LOX IMVI melanoma 102% | SK-MEL-28 melanoma 100%

CC/C=C\C[C@H](O)C/C=C1/C(=O)C=C[C@@H]1C/C=C\CCCC(=O)OC(C)C
inactive: DU-145 prostate 11.5% | SF-268 CNS 12.9% | SNB-75 CNS 46%
active: K-562 leukemia -7.12% | MALME-3M melanoma -56.2% | MDA-MB-231 breast 7.13% | RXF 393 renal -82.7% | SF-295 CNS -24.7% | UACC-257 melanoma -51% | M14 melanoma -31.3% | HCT-15 colon -33.5% | HT29 colon -49.7% | SNB-19 CNS 9.75% | U251 CNS -89.8% | PC-3 prostate -0.368% | SK-MEL-5 melanoma -94.7% | UACC-62 melanoma -41.7% | LOX IMVI melanoma -82.3% | SK-MEL-28 melanoma -41.3%

NC(N)=Nc1ccc(S(=O)(=O)O)cc1
inactive: DU-145 prostate 131% | K-562 leukemia 92.2% | MALME-3M melanoma 103% | MDA-MB-231 breast 93.6% | RXF 393 renal 136% | SF-268 CNS 110% | SF-295 CNS 117% | UACC-257 melanoma 99.1% | M14 melanoma 110% | HCT-15 colon 102% | HT29 colon 111% | SNB-75 CNS 88.7% | SNB-19 CNS 90% | U251 CNS 111% | PC-3 prostate 99.1% | SK-MEL-5 melanoma 101% | UACC-62 melanoma 86.9% | LOX IMVI melanoma 96.5% | SK-MEL-28 melanoma 103%

CC(=O)C1=C(O)C=C2Oc3c(C(=O)/C=C/c4c(Cl)cccc4Cl)c(O)c(C)c(O)c3[C@]2(C)C1=O
active: DU-145 prostate 6.3% | K-562 leukemia -26.7% | MALME-3M melanoma -67.7% | MDA-MB-231 breast -63.4% | RXF 393 renal -48.9% | SF-268 CNS -20.4% | SF-295 CNS -37% | UACC-257 melanoma -37% | M14 melanoma -10.9% | HCT-15 colon -50.4% | HT29 colon -18.5% | SNB-75 CNS -22.3% | SNB-19 CNS -23.7% | U251 CNS -33% | PC-3 prostate -3.69% | SK-MEL-5 melanoma -86.3% | UACC-62 melanoma -69.7% | LOX IMVI melanoma -51.9% | SK-MEL-28 melanoma -60.1%

C=C1CCC2C3(C)COC(C)(C)OC3CCC2(C)C1C/C=C1/C(=O)OCC1OC(C)=O (centres undefined)
inactive: DU-145 prostate 42.4% | MALME-3M melanoma 71.9% | MDA-MB-231 breast 86.2% | SF-268 CNS 63.4% | SF-295 CNS 116% | UACC-257 melanoma 20.2% | M14 melanoma 19.3% | HCT-15 colon 33.8% | HT29 colon 18.4% | SNB-75 CNS 58% | SNB-19 CNS 110% | U251 CNS 36.7% | PC-3 prostate 56.4% | SK-MEL-5 melanoma 56.9% | UACC-62 melanoma 41.9% | SK-MEL-28 melanoma 69.6%
active: K-562 leukemia 9.82% | RXF 393 renal -53.8% | LOX IMVI melanoma 8.63%

CCN(C(=O)CN1CCN(c2cc3c(cc2F)c(=O)c(C(=O)O)cn3C2CC2)CC1)c1nc(-c2ccc(OC)cc2)cs1
inactive: DU-145 prostate 35.7% | K-562 leukemia 32.5% | MALME-3M melanoma 66.1% | MDA-MB-231 breast 68.5% | RXF 393 renal 74.9% | SF-268 CNS 59.8% | SF-295 CNS 94.6% | UACC-257 melanoma 43.1% | M14 melanoma 48.7% | HCT-15 colon 51.5% | SNB-75 CNS 81.8% | SNB-19 CNS 78.2% | U251 CNS 14.1% | PC-3 prostate 20.9% | SK-MEL-5 melanoma 28.9% | UACC-62 melanoma 17.1% | SK-MEL-28 melanoma 45.1%
active: HT29 colon 7.28% | LOX IMVI melanoma -57.9%

C[C@@]1(N2C(=O)OC[C@@H]2c2ccccc2)C(=O)N([C@H](CC(=O)N2CCC(N3CCCCC3)CC2)C(=O)NCc2cccc(C(F)(F)F)c2)[C@@H]1/C=C/c1ccccc1
active: K-562 leukemia -40.6% | MALME-3M melanoma -69.5% | UACC-257 melanoma -72.1% | M14 melanoma -54.3% | HT29 colon -3.04% | SK-MEL-5 melanoma -93% | LOX IMVI melanoma -50.1% | SK-MEL-28 melanoma -45.2%
inactive: DU-145 prostate 63.5% | MDA-MB-231 breast 31% | RXF 393 renal 61% | SF-268 CNS 63.2% | SF-295 CNS 100% | HCT-15 colon 19% | SNB-75 CNS 66.3% | SNB-19 CNS 74.1% | U251 CNS 38.4% | PC-3 prostate 52.8% | UACC-62 melanoma 24.6%

CCOC(=O)/C=C/c1ccc(C(=O)OCC)[nH]1
inactive: DU-145 prostate 73.4% | K-562 leukemia 19.4% | MALME-3M melanoma 73.1% | MDA-MB-231 breast 58.8% | RXF 393 renal 87.3% | SF-268 CNS 69.2% | SF-295 CNS 63% | UACC-257 melanoma 68.1% | M14 melanoma 47.6% | HCT-15 colon 24.3% | HT29 colon 15% | SNB-75 CNS 70.1% | SNB-19 CNS 87.7% | U251 CNS 39.9% | PC-3 prostate 83.5% | UACC-62 melanoma 51% | LOX IMVI melanoma 52.7% | SK-MEL-28 melanoma 83.8%
active: SK-MEL-5 melanoma 8.89%

CCN(CC)C12CCCCC1(C)C(C#N)(C#N)C(C#N)=C(N)O2 (centres undefined)
inactive: DU-145 prostate 107% | K-562 leukemia 95.5% | MALME-3M melanoma 92.3% | MDA-MB-231 breast 108% | RXF 393 renal 144% | SF-268 CNS 99.6% | SF-295 CNS 98% | UACC-257 melanoma 114% | M14 melanoma 102% | HCT-15 colon 106% | HT29 colon 101% | SNB-75 CNS 92.1% | SNB-19 CNS 106% | U251 CNS 103% | PC-3 prostate 115% | SK-MEL-5 melanoma 116% | UACC-62 melanoma 90.8% | LOX IMVI melanoma 98.9% | SK-MEL-28 melanoma 99.3%
